Assay results published in PubChem BioAssay (NCI).
Compounds without any hit were thinned out: in the full panel of roughly 79,000, 15% have a hit. A number with no mark means an inactive call. Calls of active or inactive are those of the source. Cut-off read from the data, not from the text of the source: active = growth inhibition above about 70%; inactive = the rest.

Legend:
[1] = NCI Yeast Anticancer Drug Screen. Data for the rad52 strain (AID 147);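 note: 0% = growth of vehicle-treated control cultures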; conditions: S. cerevisiae rad52 mutant growth inhibition, active compounds read high
Method in brief: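 DNA repair-defective yeast; compound exposure; growth scored against vehicle controls.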

[2] = NCI Yeast Anticancer Drug Screen. Data for the wt1 strain (AID 149);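 note: 0% = growth of vehicle-treated wt1 cultures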; conditions: S. cerevisiae wt1 strain (SPY 50644) growth inhibition, active compounds read high
Method in brief: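 Measured: growth of wt1 yeast under compound versus vehicle treatment, reported as inhibition.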

[3] = NCI Yeast Anticancer Drug Screen. Data for the rad50EPP+ strain (AID 151);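 note: 0% = growth of vehicle-treated control cultures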; conditions: S. cerevisiae rad50 mutant strain, active compounds read high
Method in brief: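 rad50EPP+ yeast treated with test compounds. Readout: growth vs vehicle control.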

[4] = NCI Yeast Anticancer Drug Screen. Data for the rad50 strain (AID 155);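 note: 0% = growth of vehicle-only cultures of the same strain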; conditions: S. cerevisiae rad50 strain growth inhibition, active compounds read high
Method in brief: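 Growth of the mutant yeast was measured after compound exposure and referenced to vehicle-treated cultures.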

[5] = NCI Yeast Anticancer Drug Screen. Data for the mec2-1 strain (AID 157); conditions: S. cerevisiae mec2-1 strain, active compounds read high
Method in brief: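 Growth inhibition is read against vehicle-treated controls after compound exposure of the mec2-1 yeast strain, which is defective in DNA damage repair or cell cycle control.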

[6] = NCI Yeast Anticancer Drug Screen. Data for the rad14 strain (AID 159);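 note: 0% = growth of vehicle-treated control cultures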; conditions: S. cerevisiae rad14 strain growth inhibition, active compounds read high
Method in brief: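 Here, inhibition of yeast growth was measured after compound exposure, using a strain with a genetic defect in DNA damage repair and vehicle-treated cultures as the reference.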

[7] = NCI Yeast Anticancer Drug Screen. Data for the sgs1 mgt1 strain (AID 161);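 note: 0% = growth of cultures given vehicle only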; conditions: S. cerevisiae sgs1 mgt1 strain, active compounds read high
Method in brief: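 Growth of a repair-deficient yeast mutant was monitored after compound treatment and expressed as inhibition relative to vehicle-treated cultures.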

[8] = NCI Yeast Anticancer Drug Screen. Data for the CLN2oe strain (AID 163);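 note: 0% = growth of vehicle-only control cultures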; conditions: S. cerevisiae CLN2oe strain, active compounds read high
Method in brief: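 Compound-treated yeast; growth vs vehicle ctrl = % inhibition. Genetically altered strain (cell-cycle control).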

[9] = NCI Yeast Anticancer Drug Screen. Data for the cln2 rad14 strain (AID 165);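 note: 0% = growth equal to vehicle treated cultures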; conditions: S. cerevisiae cln2 rad14 strain, active compounds read high
Method in brief: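 Growth inhibition, relative to vehicle-treated controls, is the read-out. The test organism is a yeast strain with defined genetic alterations, cln2 rad14.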

[10] = NCI Yeast Anticancer Drug Screen. Data for the bub3 strain (AID 167); conditions: S. cerevisiae bub3 mutant strain, active compounds read high
Method in brief: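 Whole-cell yeast assay. The mutant strain was incubated with compounds, and growth inhibition was determined by comparison with vehicle-treated cells.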

[11] = NCI Yeast Anticancer Drug Screen. Data for the wt2 strain (AID 169);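 note: 0% = growth of vehicle-treated yeast cultures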; conditions: S. cerevisiae wt2 strain growth inhibition, active compounds read high
Method in brief: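 Compound exposure of yeast; growth compared with vehicle controls; inhibition reported.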

[12] = NCI Yeast Anticancer Drug Screen. Data for the mlh1 strain (AID 171);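 note: 0% = growth of vehicle-treated control cultures of the same strain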; conditions: S. cerevisiae mlh1 strain growth inhibition, active compounds read high
Method in brief: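 Compounds are applied to a genetically altered yeast strain, and its growth is compared with that of vehicle-treated cultures to give percent inhibition.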

[13] = NCI Yeast Anticancer Drug Screen. Data for the sgs1 strain (AID 173);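 note: 0% = growth of vehicle-only control cultures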; conditions: S. cerevisiae sgs1 mutant, active compounds read high
Method in brief: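 Compounds applied to genetically altered yeast; growth compared with vehicle-treated cultures to give % inhibition.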

[14] = NCI Yeast Anticancer Drug Screen. Data for the mlh1 rad18 strain (AID 175); conditions: S. cerevisiae mlh1 rad18 strain growth inhibition, active compounds read high
Method in brief: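 Cells of a genetically altered yeast strain, deficient in DNA damage repair, were treated with compound. Their growth was then compared with that of vehicle-treated cultures to give inhibition.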

[15] = NCI Yeast Anticancer Drug Screen. Data for the rad18 strain (AID 177); conditions: S. cerevisiae rad18 mutant growth inhibition, active compounds read high
Method in brief: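 Compounds are applied to a repair-deficient yeast strain, and growth is compared with that of vehicle-treated cultures to give percent inhibition.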

[16] = at 5.0 µM (retest, dose inferred, filed as 0.5)
[17] = at 50.0 µM (retest, dose inferred, filed as 5.0)

With `Clc1cc(Cc2ccc(N=C/C=C/c3ccccc3)c(Cl)c2)ccc1N=C/C=C\c1ccccc1` as the compound, how does the growth inhibition ([1]; at 1.2 µM) read?
Its growth inhibition is 11%.

And the growth inhibition ([1]; at 3.7 µM)?
The growth inhibition was -1%.

And the growth inhibition ([1]; at 11.0 µM)?
Its growth inhibition is 4%.

What about the growth inhibition ([1]; at 33.0 µM) of the same compound?
The growth inhibition was 9%.

And the growth inhibition ([1]; at 100.0 µM)?
Its growth inhibition is 30%.

And the growth inhibition ([2]; at 1.2 µM)?
Its growth inhibition is -5%.

And the growth inhibition ([2]; at 3.7 µM)?
The growth inhibition was -4%.

What about the growth inhibition ([2]; at 11.0 µM) of the same compound?
The growth inhibition was -5%.

And the growth inhibition ([2]; at 33.0 µM)?
The growth inhibition was 1%.

And the growth inhibition ([2]; at 100.0 µM)?
Its growth inhibition is 14%.

What about the growth inhibition ([3]; at 1.2 µM) of the same compound?
Its growth inhibition is 18%.

What about the growth inhibition ([3]; at 3.7 µM) of the same compound?
The growth inhibition was -4%.

And the growth inhibition ([3]; at 11.0 µM)?
The growth inhibition was 15%.

And the growth inhibition ([3]; at 33.0 µM)?
Its growth inhibition is 15%.

What about the growth inhibition ([3]; at 100.0 µM) of the same compound?
Its growth inhibition is 21%.

What about the growth inhibition ([4]; at 1.2 µM) of the same compound?
The growth inhibition was 13%.

And the growth inhibition ([4]; at 3.7 µM)?
The growth inhibition was 3%.

And the growth inhibition [4, 16]?
Its growth inhibition is 100% (active).

What about the growth inhibition ([4]; at 11.0 µM) of the same compound?
The growth inhibition was 8%.

What about the growth inhibition ([4]; at 33.0 µM) of the same compound?
Its growth inhibition is 5%.

What about the growth inhibition [4, 17] of the same compound?
The growth inhibition was 100% (active).

And the growth inhibition ([4]; at 50.0 µM)?
The growth inhibition was 71.3% (active).

And the growth inhibition ([4]; at 100.0 µM)?
Its growth inhibition is 32%.

And the growth inhibition ([5]; at 1.2 µM)?
Its growth inhibition is 17%.

What about the growth inhibition ([5]; at 3.7 µM) of the same compound?
The growth inhibition was 20%.

What about the growth inhibition [5, 16] of the same compound?
Its growth inhibition is 100% (active).

What about the growth inhibition ([5]; at 11.0 µM) of the same compound?
Its growth inhibition is 9%.

And the growth inhibition ([5]; at 33.0 µM)?
The growth inhibition was -11%.

And the growth inhibition [5, 17]?
The growth inhibition was 99% (active).

What about the growth inhibition ([5]; at 50.0 µM) of the same compound?
Its growth inhibition is 33.1%.

And the growth inhibition ([5]; at 100.0 µM)?
Its growth inhibition is 19%.

And the growth inhibition ([6]; at 1.2 µM)?
Its growth inhibition is -8%.

What about the growth inhibition ([6]; at 3.7 µM) of the same compound?
The growth inhibition was -20%.

And the growth inhibition ([6]; at 11.0 µM)?
Its growth inhibition is -14%.

And the growth inhibition ([6]; at 33.0 µM)?
The growth inhibition was -19%.

What about the growth inhibition ([6]; at 100.0 µM) of the same compound?
The growth inhibition was 19%.

What about the growth inhibition [7, 16] of the same compound?
Its growth inhibition is -23%.

What about the growth inhibition [7, 17] of the same compound?
The growth inhibition was 88% (active).

What about the growth inhibition ([7]; at 50.0 µM) of the same compound?
The growth inhibition was 62.7%.

What about the growth inhibition ([8]; at 1.2 µM) of the same compound?
The growth inhibition was -3%.

What about the growth inhibition ([8]; at 3.7 µM) of the same compound?
Its growth inhibition is -18%.

What about the growth inhibition ([8]; at 11.0 µM) of the same compound?
Its growth inhibition is -20%.

What about the growth inhibition ([8]; at 33.0 µM) of the same compound?
The growth inhibition was -31%.

And the growth inhibition ([8]; at 100.0 µM)?
The growth inhibition was 3%.

And the growth inhibition [9, 16]?
The growth inhibition was 14%.

And the growth inhibition [9, 17]?
The growth inhibition was 74% (active).

And the growth inhibition ([9]; at 50.0 µM)?
The growth inhibition was 58.8%.

And the growth inhibition ([10]; at 1.2 µM)?
Its growth inhibition is -12%.

And the growth inhibition ([10]; at 3.7 µM)?
The growth inhibition was 1%.

And the growth inhibition [10, 16]?
Its growth inhibition is 30%.

What about the growth inhibition ([10]; at 11.0 µM) of the same compound?
The growth inhibition was -9%.

And the growth inhibition ([10]; at 33.0 µM)?
The growth inhibition was -9%.

And the growth inhibition [10, 17]?
Its growth inhibition is 86% (active).

What about the growth inhibition ([10]; at 50.0 µM) of the same compound?
The growth inhibition was 54.1%.

And the growth inhibition ([10]; at 100.0 µM)?
Its growth inhibition is -7%.

What about the growth inhibition ([11]; at 1.2 µM) of the same compound?
Its growth inhibition is -11%.

What about the growth inhibition ([11]; at 3.7 µM) of the same compound?
The growth inhibition was -17%.

What about the growth inhibition ([11]; at 11.0 µM) of the same compound?
Its growth inhibition is -8%.

What about the growth inhibition ([11]; at 33.0 µM) of the same compound?
Its growth inhibition is 4%.

And the growth inhibition ([11]; at 100.0 µM)?
Its growth inhibition is 26%.

And the growth inhibition ([12]; at 1.2 µM)?
Its growth inhibition is -16%.

And the growth inhibition ([12]; at 3.7 µM)?
Its growth inhibition is -9%.

And the growth inhibition ([12]; at 11.0 µM)?
Its growth inhibition is -17%.

What about the growth inhibition ([12]; at 33.0 µM) of the same compound?
Its growth inhibition is -10%.

What about the growth inhibition ([12]; at 100.0 µM) of the same compound?
Its growth inhibition is 12%.

And the growth inhibition ([13]; at 1.2 µM)?
Its growth inhibition is 12%.

And the growth inhibition ([13]; at 3.7 µM)?
Its growth inhibition is 7%.

And the growth inhibition ([13]; at 11.0 µM)?
Its growth inhibition is 8%.

What about the growth inhibition ([13]; at 33.0 µM) of the same compound?
The growth inhibition was 8%.

And the growth inhibition ([13]; at 100.0 µM)?
The growth inhibition was 41%.

What about the growth inhibition [14, 16] of the same compound?
The growth inhibition was 100% (active).

What about the growth inhibition [14, 17] of the same compound?
Its growth inhibition is 100% (active).

And the growth inhibition ([14]; at 50.0 µM)?
The growth inhibition was 64.7%.

What about the growth inhibition ([15]; at 1.2 µM) of the same compound?
Its growth inhibition is 1%.

And the growth inhibition ([15]; at 3.7 µM)?
Its growth inhibition is -11%.

And the growth inhibition ([15]; at 11.0 µM)?
Its growth inhibition is -20%.

And the growth inhibition ([15]; at 33.0 µM)?
The growth inhibition was -25%.

And the growth inhibition ([15]; at 100.0 µM)?
Its growth inhibition is 24%.
